From PubChem
Menin MLL FP TR: qHTS Assay for Inhibitors Targeting the Menin-MLL Interaction in MLL Related Leukemias: Competition With Texas Red Labeled MLL-derived Mutant Peptide | actives 0.23% (n = 270,000) | Menin + Texas Red MLL mutant peptide, fluorescence polarization | Potency, µM (highest dose often 61.6 µM), for inactives: at the highest dose FP activity change, negative = inhibition, usual class: inhibitors | AID 1768, 2009; active = well fitted inhibition curve with a large enough effect in the polarisation, with a control signal flat, not every such curve was filed as active; inconclusive = small, poorly fitted or top-dose-only effect, or effect the other way, or a change in a side signal; inactive = no such curve, though single readings can be large or run the other way; the % refers to the polarisation; note: potency is the fitted concentration of half-maximal effect; % of control where 0% means no effect
Target sequence (O00255 whole entry, looked up): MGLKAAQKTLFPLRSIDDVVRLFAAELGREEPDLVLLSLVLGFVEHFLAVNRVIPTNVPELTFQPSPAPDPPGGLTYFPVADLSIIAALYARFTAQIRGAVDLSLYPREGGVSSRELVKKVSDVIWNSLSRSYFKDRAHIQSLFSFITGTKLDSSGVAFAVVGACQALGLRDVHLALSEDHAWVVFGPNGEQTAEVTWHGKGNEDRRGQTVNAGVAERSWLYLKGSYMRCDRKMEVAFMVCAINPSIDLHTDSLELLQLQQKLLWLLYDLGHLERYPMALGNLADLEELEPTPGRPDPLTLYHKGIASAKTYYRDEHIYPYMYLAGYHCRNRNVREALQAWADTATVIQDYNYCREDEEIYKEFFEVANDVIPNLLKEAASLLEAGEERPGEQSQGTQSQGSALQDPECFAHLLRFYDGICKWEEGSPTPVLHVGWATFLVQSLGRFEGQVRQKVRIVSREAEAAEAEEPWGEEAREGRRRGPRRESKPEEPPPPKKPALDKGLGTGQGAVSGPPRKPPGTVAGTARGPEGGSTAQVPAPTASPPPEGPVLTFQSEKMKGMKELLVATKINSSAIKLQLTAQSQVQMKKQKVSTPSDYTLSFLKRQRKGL
Menin MLL FP FL: qHTS Assay for Inhibitors Targeting the Menin-MLL Interaction in MLL Related Leukemias: Competition With Fluorescein Labeled MLL-derived Peptide. Fluorescence polarization, fluorescein-MLL peptide displacement from menin. FP activity change, % at 61.4 µM. 290,000 tested, under 10 active. AID 1766, 2009; active = well fitted curve in the direction sought with a large enough effect in the polarisation, not every such curve was filed as active; inconclusive = small, poorly fitted or top-dose-only effect, or effect the other way, or a change in a side signal; inactive = no such curve, though single readings can be large or run the other way; the % refers to the polarisation; note: % of control where 0% means no effect
MLL CXXC-DNA inh: qHTS Fluorescence Polarization Assay for Inhibitors of MLL CXXC domain - DNA interaction. Histone-lysine N-methyltransferase 2A (Homo sapiens), Q03164. Potency, µM (top dose mostly 115 µM), without a hit: at the highest dose activity change, negative = inhibition, hits mostly inhibitors. MLL-CXXC / FITC-HOXA9 DNA fluorescence polarization. actives 0.037% (n = 290,000). AID 2662, 2010; active = well fitted inhibition curve with a large enough effect in the polarisation, with a control signal flat, not every such curve was filed as active; inconclusive = small, poorly fitted or top-dose-only effect, or effect the other way, or a change in a side signal; inactive = no such curve, though single readings can be large or run the other way; the % refers to the polarisation; note: potency is the fitted concentration of half-maximal effect
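Steps: dispense CXXC domain solution (7 uM) → pin compounds or unlabeled HOX-A9 DNA control → 5 min ambient → add FLSN-HOX-A9 solution (50 nM) → spin → 30 min ambient → fluorescence polarization. Tris pH 7.5/NaCl/DTT/BSA buffer.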
KCNH2 WT inh: qHTS for Inhibitors of KCHN2 3.1: Wildtype qHTS | Voltage-gated inwardly rectifying potassium channel KCNH2 (Homo sapiens), Q12809 | U2OS, BacMam KCNH2, thallium flux FluxOr; hits give low values | activity change, % at 1.84 µM | actives 0.37% (n = 340,000) | AID 720551, 2013;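 active = maximum activity change below -70%; inconclusive = maximum activity change between -70% and -50%; inactive = maximum activity change above -50%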; note: % is set by controls: 0 for no effect and ±100 for the full control effect
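U2OS cells were transduced with wild-type KCNH2 virus (2.03 x 10^8 / mL) for 4 h at room temperature, then cultured overnight at 37 C. Thallium flux was read with FluxOr dye. Rate constants were normalized to DMSO controls.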
KCNH2 3.1 block: qHTS for Inhibitors of KCHN2 3.1: Mutant qHTS; actives 0.95% (n = 340,000); U2OS KCNH2 3.1, thallium flux FluxOr; hits give low values; Potassium voltage-gated channel subfamily H member 2, brain isoform KCNH2 3.1 (human); activity change, % (tested at about 1.8 µM);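 active = maximum activity change below -70%; inconclusive = maximum activity change from -70% to -50%; inactive = maximum activity change above -50%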;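 note: thallium influx rate constant from kinetic fluorescence after stimulation buffer; % is set by controls: 0 for no effect and ±100 for the full control effect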
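Kinetic fluorescence (2 min after stimulation buffer) measures Tl+ influx through KCNH2 3.1 expressed by viral transduction in U2OS cells; the rate constant is normalized against DMSO controls serving as positive and negative references.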
* = called active by the depositor; ? = inconclusive; / = not tested or not shown; [ ] = dose if it differs, or a comment. An excerpt weighted towards active compounds, which were near 1.1% of everything screened.

SMILES	Menin MLL FP TR	Menin MLL FP FL	MLL CXXC-DNA inh	KCNH2 WT inh	KCNH2 3.1 block
O=C1OC(c2ccccc2)(c2ccc3cc(O)ccc3c2)c2ccccc21 (stereo not drawn)	/	/	/	-8	-31
CCOc1ccc(CN(C)CC(=O)NCc2ccccc2Cl)cc1	-9%	4	11%	-85*	8
CC(=O)Nc1ccc(NC(=O)c2ccc(NC(=O)c3ccccc3)cc2)cc1	/	/	-5%	14	36
Cc1nc(NC(=S)NC(=O)c2ccco2)sc1C(=O)N(C)C	-2%	-3	?	-123*	3
CC1CC(C)CN(CCCCOc2ccc([N+](=O)[O-])cc2)C1 (stereo not drawn)	-6%	2	?	?	-99*
CCOC(=O)N1CCN(Cc2nc(N)nc(Nc3ccc(OC)cc3)n2)CC1	/	3	-1%	10	-32
Cc1ccc(S(=O)(=O)N2CCN(C(=O)Cn3cnc4c3c(=O)n(C)c(=O)n4C)CC2)cc1C	/	/	/	-2	-5
O=C(CN1CCC(Cc2ccccc2)CC1)N1CCc2ccccc2C1	-12%	1	1%	-35	-90*
CCN(CC(=O)NCc1cccs1)C(=O)c1cccc(S(=O)(=O)N2CC(C)OC(C)C2)c1 (stereo not drawn)	/	/	/	-131*	-156*
Cc1noc(C)c1-c1cc(N2CCNCC2)ncn1	1%	-3	/	/	/
Cc1ccc(SCC(c2ccccc2)N2CCN(C)CCC2=O)cc1 (stereo not drawn)	-15%	-6	/	/	/
COC(=O)NC(c1cccc(C)c1)[C@]1(C(C)=O)CCCC1=O (stereo partly drawn)	0%[11.7 µM]	-2[11.7 µM]	/	/	/
Cc1ccc(/C=C/C(=O)NCCCN2CCN(CCCNC(=O)/C=C/c3ccc(C)o3)CC2)o1	-4%	3	7%	-2	-76*
CCC(=Cc1ccc(CC)cn1)CC	-37%	4	1%	0	25
C=C1CC2C=C(NC(C)=O)CC(C1)C2 (stereo not drawn)	1%	3	-1%	-7	-83*
Cc1ccc(SCC(c2ccccc2)N2CCN(CCc3ccccc3)CCC2=O)cc1 (stereo not drawn)	?	9	/	/	/
CC(=O)NS(=O)(=O)c1ccc(NC(=O)C(C)NS(=O)(=O)/C=C/c2ccccc2)cc1 (stereo not drawn)	/	/	/	5	10
O=C(COC(=O)C1CCN(c2ccc(C(F)(F)F)cn2)CC1)c1ccc(F)cc1	/	/	/	-44	-78*
COc1cc(OC)c(OC)cc1CCC(C)NCCC(c1ccccc1)c1ccccc1 (stereo not drawn)	?	1	5%	?	-92*
CSc1ccc(CN2CCC(CO)(Cc3ccc(Cl)cc3)CC2)cc1	-22%	-2	-7%	-33	-101*
CCOC(=O)OCC1OC(C#Cc2ccccc2)C=CC1OC(=O)OCC (stereo not drawn)	-1%[11.7 µM]	1[11.7 µM]	/	/	/
COc1ccc(CCNC(=O)CSCc2ccc([N+](=O)[O-])cc2)cc1OC	-1%	2	2%	-129*	-206*
CCOC(=O)c1nn(-c2ccc(Br)cc2)cc1C(=O)c1cccc2ccccc12	8%	5	12%	-4	-104*
CCn1c(=O)c(C(=O)CN(C)Cc2cccc(OC)c2OC)c(N)n(Cc2ccccc2)c1=O	?	2	-2%	2	0
CCCCCCCC(=O)Nc1cc(C(=O)NCCC)ccc1N1CCC2(CC1)CC(c1ccccc1)=NO2	-19%	1	3%	-113*	-90*
SMILES	Menin MLL FP TR	Menin MLL FP FL	MLL CXXC-DNA inh	KCNH2 WT inh	KCNH2 3.1 block
CCN(CC)C(=S)S	10%	5	2%	/	/
COC(=O)c1ccc(NC(=S)NC(=O)c2cc(-c3ccccc3)nc3ccccc23)cc1	13µM*	1	19%	-23	11
CN1CCN(S(=O)(=O)c2cccc(C(=O)N(C)C(c3ccccc3)c3ccccc3)c2)CC1	/	/	/	11	-75*
CCC(C)(C)N(C(=O)CCC(=O)Nc1cc(C)on1)C(C(=O)NC(C)(C)C)c1ccc(OC)cc1 (stereo not drawn)	-21%	0	5%	-2	-15
Cc1ccc(C2=N/C(=C\N3CCCCC3)C(=O)O2)cc1	1%	3	1%	-17	1
COc1ccc(C(OCC(O)CNCCc2ccc(S(N)(=O)=O)cc2)c2ccc(OC)cc2)cc1 (stereo not drawn)	-9%	5	-22%	-25	?
CC(C)(C)Cc1c(-c2ccc(Br)cc2)nc2ccc(Cl)cn12	/	/	/	-7	-13
CCOC(=O)C1CCN(C(=O)c2ccc3c(=O)n4nc(Nc5ccccc5OC)sc4nc3c2)CC1	/	/	/	-3	-75*
CC1CC(C)CN(S(=O)(=O)c2ccc3oc(=O)ccc3c2)C1 (stereo not drawn)	/	/	11%	1	7
CCCCCCC(=O)Nc1ccc(Cl)cn1	27%	3	-9%	-5	10
CCOC(=O)C1(CCc2ccccc2)CCN(Cc2ccc(O)cc2)CC1	-4%	1	4%	-113*	-116*
COc1ccc(/C=C2\Sc3ccc(C(=O)NC4CC4)cc3N(C)C2=O)cc1OC	26%	3	6%	0	-3
CCOC(=O)C1(Cc2cccc(OC)c2)CCN(CCO)CC1	-19%	31	-1%	-4	4
COc1ccc2sc(SCCCS(=O)(=O)O)[n+](CCCS(=O)(=O)[O-])c2c1	-26%	2	-16%	-156*	-203*
Cc1ccc(NC(=S)NCc2ccc(F)cc2)c(C)c1	7%	4	-6%	-4	19
Cc1cc(C)cc(C(=O)N(CCc2ccccc2)C2CC3CCC(C2)N3C)c1 (stereo not drawn)	-23%	-4	23%	-8	-88*
COc1cc(C(=O)COC(=O)C2CCN(c3ccc(C(F)(F)F)cn3)CC2)ccc1OC(F)F	/	/	/	-7	-79*
Cc1ccc(SC[C@H](c2ccccc2)N2CCN(CCc3ccccc3)CCC2=O)cc1	/	8	11%	-142*	-114*
CN(C)N=Nc1ccc(-c2cn(Cc3ccccc3)cn2)cc1	0%	-8	-6%	0	-23
COCCCN1CCN(C2Cc3ccccc3Sc3ccc(Cl)cc32)CC1 (stereo not drawn)	?	1	-8%	?	-86*
O=C(Cc1ccc(F)cc1)N1CCN(c2ccc([N+](=O)[O-])cc2)CC1	?	5	19%	7	-47
O=C(Nc1ccc(N2CCN(C(=O)c3ccc(Cl)cc3)CC2)cc1)c1cccs1	/	/	-5%	24	-74*
O=C(NN=C1CCCC1)c1ccn[nH]1	-14%	-2	-8%	-136*	-200*
